About 83,000 compounds went through this panel and 20% of them were active in at least one assay; those are over-represented in the sample as a whole.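 Single-concentration screen, 48 h exposure, 96-well plates. Endpoint: percent growth. Below 10 = active.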 A number with no mark means an inactive call. Activity calls are given as the source filed them.

This test deals with SK-MEL-5 melanoma. The experiment in a line: NCI-60 one-dose screen, 48 h (100 = growth as untreated, 0 = no growth, -100 = all killed). The conditions noted are these: 10 µM unless noted. The procedure:
Growth inhibition of the SK-MEL-5 human tumor cell line is measured as a screen for anti-cancer activity. Cells are grown in 96 well plates and exposed to the test compound for 48 hours. Compounds are tested at a single concentration, which is 10^-5 M for most compounds. The reported endpoint is percent growth (GI% or GIPRCNT), where numbers from 0 - 100% represent growth inhibition, and numbers from -100% - 0 represent cell death. For example, a value of 40 represents 60% growth inhibition. A value of 0 means no net growth occurred over the course of the experiment. A value of -40 indicates 40% of cells at the beginning of the experiment died by the end of the experiment. A value of -100 means all cells are dead at the end of the experiment.
NCI-60 Human Tumor Cell Lines Screen was performed using the standard one-dose NCI protocol, which is described in more detail at https://dtp.cancer.gov/discovery_development/nci-60/default.htm.
Compounds with GIPRCNT values below 10 were considered active. Activity score was based on GIPRCNT using the following formula: […]
Score is 0 for GIPRCNT values of 100 or above, 50 for GIPRCNT values of 0, and 100 for GIPRCNT values of -100.
`COc1cc(-c2ccc3ncnc(NC(C)c4ccccc4)c3c2)cnc1OC` (stereo not given): the growth is 74.4%.

With `C#C[C@]1(O)CC[C@H]2[C@@H]3CC=C4c5sc(-c6ccc(F)cn6)nc5CC[C@]4(C)[C@H]3CC[C@@]21C`, the growth was 33.4%.

Regarding `C#Cc1nc(C2=C(C)C(=O)/C(=N/OC(C)=O)C2)cs1`, the growth was 97.3%.

As to `CC(C)(C)Nc1nc2c(OCCc3ccccc3)cccn2c1-c1cccc(F)c1`, the growth was -82.4% (active).

On to `CC(=O)Oc1ccccc1C(=O)Nc1cc(C(C)C)ccc1C`, for which the growth was -31.9% (active).

As for `N#Cc1c(-c2ccc(Cl)cc2)nc(SCc2ccccc2)nc1N1CCNCC1`, the growth is 84.5%.

Turning to `CCOc1ccc([C@H]2C(C(=O)c3ccc(Cl)cc3)C3(N[C@@H]2c2ccccc2)C(=O)Nc2ccc(Br)cc23)cc1` (stereo not given in full), the growth is 47.8%.

`CCCCCCNC(=O)Oc1ccc(/C(=C(/C)c2ccccc2)c2ccc(OCCN3CCCCCC3)cc2)cc1`: the growth was 20.1%.

For the compound `N#Cc1c(-c2ccc(F)cc2)nc2c(C#N)c(Nc3ccccc3)nn2c1N`, the growth is 99.2%.

For `O=C1/C(=C/C2=Cc3ccccc3OC2)SC(=S)N1c1ccc(F)cc1`, the growth was 100%.

Take `C[C@@H]1CN(c2ccc3ncc(C#Cc4cncc(C(=O)Nc5ccc(CN6CCN(C)CC6)c(C(F)(F)F)c5)c4)n3n2)C[C@H](C)O1`: the growth is -94.5% (active).

Take `COC(=O)c1ccc(NC(=S)N2CCc3ccc([N+](=O)[O-])cc3C2)cc1O`: the growth was 100%.

With `CC(=O)Oc1ccccc1C(=O)Nc1ccc(C(=O)/C=C/c2ccncc2)cc1`, the growth was 74%.

Turning to `O=c1/c(=C\c2ccc(-c3ccccc3)o2)sc2nc(-c3ccccc3)nn12`, the growth was 101%.

Turning to `CCN(CC)c1ccc(C=O)c(OCc2cn(CC(=O)Nc3ccc(Cl)cc3)nn2)c1`, the growth is 92.7%.

In the case of `CC(=NNc1ncnc2ccccc12)c1ccc(S(C)(=O)=O)cc1`, the growth was 101%.

As for `Cc1sc2c(c1C)c(=O)nc1c(-c3nc(-c4ccc(F)cc4)no3)n[nH]n12`, the growth was 107%.

In the case of `CC(C)(O)c1cncc(-c2ccc3ncnc(N4CCc5cc(F)c(Cl)cc54)c3c2)c1`, the growth was 13.4%.

Turning to `COC(=O)C1CN(S(=O)(=O)/N=C2\NC(=O)NC2=C(Cl)Cl)C1`, the growth was 100%.

With `Cc1nc(-c2cc3ccccc3oc2=O)ccc1C(=O)/C=C/c1ccc(Cl)c(Cl)c1`, the growth was 105%.

Turning to `CS(=O)(=O)Nc1ccc(-c2nn(-c3ccc(S(C)(=O)=O)cc3)cc2/C=C/C(=O)c2ccc(NC(=O)CO[N+](=O)[O-])cc2)cc1`, the growth is 100%.

Consider `O=C1Nc2cc(Cl)ccc2/C1=C\c1ccc(OCc2ccc([N+](=O)[O-])cc2)cc1`, for which the growth was 84.4%.

`CC(C)(C)Nc1nc2c(OCCc3ccccc3)cccn2c1-c1ccc(O)cc1`: the growth was 50.6%.

Turning to `COc1ccccc1C(=O)CSc1nc(Nc2ccc(S(N)(=O)=O)cc2)c2ccccc2n1`, the growth is 91.7%.

Turning to `Cn1cc(-c2cc(N)n3nc(-c4cn(C)c5ccc(Cl)cc45)cc3n2)c2cc(Cl)ccc21`, the growth is 104%.

`COc1ccc(/C=C2\SC(=Nc3cc(C)[nH]n3)NC2=O)cc1`: the growth was 95.7%.

Regarding `Cc1ccc2ccc3ccc(C)nc3c2n1.Cc1ccc2ccc3ccc(C)nc3c2n1.Oc1c(Cl)cc(Cl)c2ccc(CN3CCCCC3)nc12.[Ru]`, the growth is -97.9% (active).

On to `CCOC(=O)c1c(Nc2ccccc2)nn2c(N)c(C#N)c(-c3ccc(Cl)cc3)nc12`, for which the growth is 94.8%.

For the compound `COc1ccc(-c2nc3ccc(-c4nnc(SCC(=O)Nc5ccc(C(=O)/C=C/c6ccc(Cl)cc6)cc5)o4)cc3[nH]2)cc1OC`, the growth is 97.6%.

`C#Cc1nc(C2=C(C)/C(=N/OCc3ccccc3)CC2)cs1`: the growth was 85.7%.

In the case of `COC(=O)C1CCCN(S(=O)(=O)/N=C2\NC(=O)NC2=C(Cl)Cl)C1` (stereo not given), the growth is 101%.

In the case of `COc1cccc(-c2nn(-c3ccccc3)cc2-c2ccnc(N3CCN(C(=O)c4ccccc4)CC3)c2)c1`, the growth was 49.8%.

As for `CS(=O)(=O)c1ccc(-c2nc3ccccn3c2/C=N/Nc2nc(-c3ccc(Br)cc3)cs2)cc1`, the growth was 96.5%.

For `N#Cc1c(-c2ccc(Cl)cc2)nc2c(-c3ccccc3)c(Nc3ccccc3)nn2c1N`, the growth was 92.9%.

With `COc1cc(/C=C/C(=O)c2cc(OC)c(OC)c(OC)c2)ccc1OCc1ccccc1`, the growth is 63.2%.

For the compound `O=C(Oc1ccc2ccc(=O)oc2c1)c1ccc(Cl)cc1`, the growth is 101%.

Regarding `Clc1ccc2oc3c(NCCCn4ccnc4)c4ccccc4nc3c2c1`, the growth was 78%.

Consider `CN(C)c1ccc(/C=C2\Cc3c(F)ccc(Br)c3C2=O)cc1`, for which the growth was 96.4%.

With `c1ccc2c(NCCCn3ccnc3)c3oc4ccccc4c3nc2c1`, the growth is 9.52% (active).

In the case of `CSCCC(C(=O)O)N1C(=O)/C(=C/c2ccc(O)c(O)c2)SC1=S` (stereo not given), the growth is 99.9%.

The values above are taken from PubChem BioAssay (NCI).
